Screening data (PubChem)
VDR inh: vitamin D3 receptor (human) inhibition; P11473; VDR-SRC2-3 peptide fluorescence polarization, 2 h; Potency, µM, for inactives: max response, negative = inhibition, most hits filed as inhibitors; 0.93% of 400,000 active; note: potency is the fitted concentration of half-maximal effect
Target sequence (P11473 whole entry, looked up): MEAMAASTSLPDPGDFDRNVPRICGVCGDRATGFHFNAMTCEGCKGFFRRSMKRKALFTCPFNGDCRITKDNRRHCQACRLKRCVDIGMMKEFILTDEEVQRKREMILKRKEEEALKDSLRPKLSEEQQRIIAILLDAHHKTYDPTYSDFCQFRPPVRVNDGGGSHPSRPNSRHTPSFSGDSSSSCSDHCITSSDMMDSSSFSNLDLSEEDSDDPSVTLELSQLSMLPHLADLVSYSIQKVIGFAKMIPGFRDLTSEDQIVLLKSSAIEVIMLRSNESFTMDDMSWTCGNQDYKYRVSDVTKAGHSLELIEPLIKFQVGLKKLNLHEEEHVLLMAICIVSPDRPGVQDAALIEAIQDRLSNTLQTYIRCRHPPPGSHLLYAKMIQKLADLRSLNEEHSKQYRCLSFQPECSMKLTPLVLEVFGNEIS
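VDR–SRC2-3 interaction, FP format. Cmpds 23 nl via pintool, brief spin, 2 h ambient incubation.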
CCT chaperon mod: cytosolic chaperonin activity modulation; AID 651819; purified chaperonin ATPase assay, HTRF ADP detection, 30 min; 0.3% of 360,000 active; activity change, % (concentration not given with the values), hits read low; in the data active = activity change below about -30%
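First, chaperonin was dispensed at 40 nM or 20 nM final depending on batch activity. Next, compounds were pinned at 76 uM and ATP added at 10 uM. After 30 min at 37 °C, ADP detection reagents ran 30 min at ambient temperature.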
PLK1 PBD block: PLK1 (human) polo-box domain binding inhibition. 2.8% of 360,000 active. Plk1 PBD binding of FITC phosphopeptide, fluorescence polarization. Potency, µM, for the others: max response, negative = inhibition, actives largely listed as inhibitors. P53350; note: potency is the fitted concentration of half-maximal effect; series mostly up to about 57 µM; nearly all actives have a fitted effect of over 65% in size
G9a block: blocks human histone lysine methyltransferase G9a | G9a H3K9 monomethylation, AlphaScreen, 2 h | Potency, µM (highest dose often 102 µM), inactives show top-dose activity, negative = inhibition, hits mostly inhibitors | 8.8% of 350,000 active | AID 504332; note: potency is the fitted concentration of half-maximal effect; nearly all actives have a fitted effect of over 75% in size
Target sequence (Q96KQ7 913-1193 limits assumed): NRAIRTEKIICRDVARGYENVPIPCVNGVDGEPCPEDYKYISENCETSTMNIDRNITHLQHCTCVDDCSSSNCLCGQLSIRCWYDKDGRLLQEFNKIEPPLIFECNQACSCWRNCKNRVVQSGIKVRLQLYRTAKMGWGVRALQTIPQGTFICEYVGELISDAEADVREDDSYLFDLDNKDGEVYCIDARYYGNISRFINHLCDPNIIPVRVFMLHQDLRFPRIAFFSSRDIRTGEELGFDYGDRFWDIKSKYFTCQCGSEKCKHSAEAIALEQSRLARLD
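Step 1: enzyme (final 20 nM) with compound, 15 min RT. Step 2: substrate peptide 500 nM and SAM 20 uM, 2 h RT. Step 3: anti-H3K9me1 antibody and AlphaScreen beads, 10 min, then plate read.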
Mm-Cpn inhibitor: M. maripaludis TRiC chaperonin inhibition; purified Mm-Cpn ATPase, ADP Transcreener TR-FRET; Potency, µM (titrated, usually from 76.9 µM), for the others: at the highest dose activity, negative = inhibition, actives largely listed as inhibitors; 0.031% of 330,000 active; AID 504842; note: potency is the fitted concentration of half-maximal effect; nearly all actives have a fitted effect of over 80% in size
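Purified archaeal Mm-CPN (25nM final) preincubated 10 min at 37degC with compound, then 10uM ATP for 30 min at 37degC; ADP measured by HTRF Transcreener TR-FRET; buffer 30 mM TRIS pH 7.4, 100mM KCl, 5mM MgCl2, 1mM DTT.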
Sfp PPTase inh: blocks B. subtilis Sfp PPTase activity; 3.5% of 310,000 active; Q9F4F7; Potency, µM, inactives show largest response in the series, negative = inhibition, actives largely listed as inhibitors; Biochemical Sfp PPTase activity, qHTS;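 note: the enzyme is Sfp with the accession as filed and its product quenches rhodamine fluorescence; potency is the fitted concentration of half-maximal effect; 0% = enzyme reaction without inhibitor and -100% = no enzyme wells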
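Fluorescence-quenching assay: 15 nM Sfp-PPTase preincubated 15 min at room temperature with compound, then 5 uM rhodamine-CoA and 12.5 uM BHQ-2-labelled YbbR peptide added. Fluorescence (ex 525/em 598 nm) read at start and after 30 min; difference gives rate.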
Sfp inh conf: Sfp phosphopantetheinyl transferase inhibition, confirmation | Sfp PPTase enzymatic assay, qHTS titration | Potency, µM (series often up to 114 µM), inactives show at the top dose activity change, negative = inhibition, actives largely listed as inhibitors | shares compounds with Sfp PPTase inh | 79% of 380 active | AID 2701;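 note: potency is the fitted concentration of half-maximal effect; plate controls were uninhibited Sfp reaction for no effect and no enzyme control for full effect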
Sfp PPTase gel: Inhibits Bacillus subtilis Sfp phosphopantetheinyl transferase. shares compounds with Sfp PPTase inh. purified Sfp, gel-based phosphopantetheinylation read-out. Potency, µM, hits mostly inhibitors. 20% of 210 active;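 active = potency below 100 µM; inconclusive = dose-dependent response but potency above 100 µM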;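 note: band intensities scaled against SCH202676 control wells before curve fitting; potency is an IC50 for inhibitors of Sfp transfer activity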
Active calls of the source: *; i = inactive; ? = inconclusive; / = no result shown; ! = repeats disagree; [ ] = remark or other dose. A selection: hits, their analogues and other compounds. The true share with any hit is near 10%. Unless noted, calls come from the whole dose curve; as a rule, active = well fitted curve in the direction sought with a large enough effect; inconclusive = small, poorly fitted or top-dose-only effect, or another doubt; inactive = no such curve, though single readings can be large; an effect the other way counts as inactive or inconclusive. Unless noted, % is set by controls: 0 for no effect and ±100 for the full control effect.

SMILES	VDR inh	CCT chaperon mod	PLK1 PBD block	G9a block	Mm-Cpn inhibitor	Sfp PPTase inh	Sfp inh conf	Sfp PPTase gel
Cc1ccc(-c2nc3cnccn3c2Nc2c(C)cccc2C)o1	?	-1	?	45µM*	-5%	0.5µM*	4.2µM*	i
N[C@@H](Cc1ccccc1)c1nnc2sc(SCc3ccccc3)nn12	4%	-1	-19%	7.1µM*	-1%	45µM*	66µM*	/
Cc1cccc(-n2nnc(-c3nc(-c4ccccc4)no3)c2N)c1C	1%	/	/	0%[59 µM]	/	/	/	/
O=C(CSc1ncnc2sc3c(c12)CCCCC3)NCc1ccco1	-14%	0	-10%	?	-7%	14µM*	53µM*	/
CCOC(=O)C[n+]1c(C)sc2ccc(OC)cc21	?	-1	27µM*	1.3µM*	-2%	1µM*	6.6µM*	i
CCOC(=O)C1=C(CSc2nc(C)cc(C)c2C#N)OC(N)=C(C#N)C1c1cccs1 (stereo not given)	-2%	-2	?	?	-1%	-8%	/	/
CCOC(=O)c1c(NS(=O)(=O)c2cccc(OC)c2)sc2c1CCC2	-2%	-2	?	?	-4%	2.8µM*	26µM*	/
Nc1c(C(=O)Nc2ccccc2)sc2nc(-c3cccnc3)ccc12	/	/	/	?	-2%	7.9µM*	30µM*	?
CCCSc1nc2sc3c(c2c(=O)n1-c1ccc(C)c(Cl)c1)CCN(C(C)=O)C3	11%	/	/	?	/	/	/	/
Cc1cc2nc3ccc(=[N+](C)C)cc-3sc2cc1N	?	3	?	/	32µM*	25µM*	37µM*	/
COc1ccc(O)c(/C=N/Nc2nc3ccccc3[nH]2)c1	-20%	0	-4%	?	-1%	?	/	/
O=C(CN1CCCN(Cc2ccccc2Cl)S1(=O)=O)Nc1ccc2c(c1)OCCO2	3%	/	/	-1%[59 µM]	/	/	/	/
COc1ccccc1CC(Cc1nc2ccccc2[nH]1)c1nc2ccccc2[nH]1 (stereo not given)	18%	2	-3%	7%	2%	5µM*	17µM*	/
CCCCN(CCCC)CC(O)c1cc(Cl)cc2c1-c1ccc(Cl)cc1/C2=C/c1ccc(Cl)cc1 (stereo not given)	6%	/	/	-48%[2.33 µM]	/	45µM*	42µM*	?
O=C(O)Cc1ccc(NC(=O)Nc2ccc(Br)cc2)cc1	5%	-2	-2%	7%[0.501 µM]	2%	40µM*	?	/
c1ccc(OCc2nnc3n2N=C(c2ccccc2)CS3)cc1	?	0	7.5µM*	7.9µM*	-4%	16µM*	17µM*	/
CCN(CC)C1=CC(=O)OC12CCCCC2	1%	1	11µM*	3.5µM*	-18%	35µM*	?	/
Cc1ccccc1C(=O)NC1(C(F)(F)F)N=C(c2ccccc2)N(C2CCCCC2)C1=O (stereo not given)	-6%	/	/	-4%[59 µM]	/	/	/	/
NC(=O)CSc1nc2scc(-c3ccco3)c2c(=O)n1-c1ccccc1	79µM*	1	-21%	?	-5%	6.3µM*	15µM*	/
CN(C)c1ccc(CNC(=O)c2ccccc2NC(=O)c2nsc3ccccc23)cc1	1%	/	/	-25%[59 µM]	/	/	/	/
O=C(C(c1ccccc1)C(O)(c1ccccc1)c1ccccc1)N1CCOCC1 (stereo not given)	0%	-5	-12%	/	/	/	/	/
c1ccc2c(c1)[nH]c1nc(SCCN3CCOCC3)nnc12	-1%	-1	27µM*	3.5µM*	0%	4.5µM*	9.4µM*	/
COc1ccc(C2CC(=O)c3cc(-c4nc(-c5ccc(Cl)cc5)cs4)c(=O)[nH]c3C2)cc1 (stereo not given)	-8%	/	/	?	/	/	/	/
O=C(COc1cccc(NC(=O)c2cccc([N+](=O)[O-])c2)c1)c1ccc(F)cc1	15%	-2	0%	16%[59 µM]	0%	9%	/	/
COc1ccccc1-[n+]1c(C)cc(/C=C2\Sc3ccccc3N2C)cc1C	-7%	1	17%	?	-5%	-28%	/	/
SMILES	VDR inh	CCT chaperon mod	PLK1 PBD block	G9a block	Mm-Cpn inhibitor	Sfp PPTase inh	Sfp inh conf	Sfp PPTase gel
Cn1nnc(NC(=S)NC(=O)c2ccco2)n1	3%	-3	-23%	7.9µM*	0%	6.3µM*	?	i
O=C1CCCc2c1[nH]c1ccc(Cl)cc21	-3%	1	-15%	22%[59 µM]	-3%	11%	/	/
CCN(CC)c1ccc(/C=C/c2nc3ccccc3s2)cc1	/	/	/	5%	-1%	18µM*	33µM*	i
c1cncc(-c2nc(-c3ccco3)cs2)c1	-14%	0	-16%	?	-2%	7.9µM*	15µM*	/
NC(=O)N1c2ccccc2CC(=O)c2ccccc21	50µM*!	-3	-19%	-17%[2.33 µM]	-4%	35µM*!	47µM*	i
Cc1cc(NC(=O)CN2C(=O)NC(C)(c3ccccc3)C2=O)no1 (stereo not given)	11%	0	-1%	1%[59 µM]	2%	19%	/	/
CC1=C(C(N)=O)N2C(=O)[C@@H](NC(=O)Cc3ccccc3)C2SC1 (stereo not given in full)	-14%	/	/	/	/	25µM*	4.5µM*	0.92µM*
NC(=O)c1c(NC(=O)C2CCCO2)sc2c1CCCC2 (stereo not given)	-28%	0	11µM*	3.2µM*	1%	1.3µM*	13µM*	/
CC(C)(C)NS(=O)(=O)c1ccc(Oc2ncc(C(F)(F)F)cc2Cl)cc1	4%	-3	7%	15%[59 µM]	-6%	25µM*	53µM*	i
CCCC(=O)Nc1cccc(OCc2cc(=O)n3cccc(C)c3n2)c1	10%	/	/	-3%[59 µM]	/	/	/	/
O[C@@H]1CCN2Cc3ccccc3N=C12	3.5µM*	/	/	/	/	2.8µM*	2.1µM*	0.69µM*
COC(=O)C(CC(=O)c1ccc(Br)cc1)n1ccnc1 (stereo not given)	/	/	/	?	0%	1.6µM*	8.3µM*	/
Cc1nc2cccnc2n1C1CCN(S(C)(=O)=O)CC1	-10%	/	/	8%[59 µM]	/	/	/	/
CO[C@@]1(NC(=O)CSCC#N)C(=O)N2C(C(=O)O)=C(CSc3nnnn3C)CSC21 (stereo not given in full)	-16%	/	/	-40%[2.33 µM]	/	-18%	/	/
NNc1nncc2ccccc12	-7%	/	/	7.9µM*!	/	5µM*!	?	74µM*
COC(=O)c1ccc(-c2nc(O)c(C)s2)cc1	79µM*	1	7.5µM*	7.1µM*	2%	14µM*	47µM*	/
CCOC(=O)c1c(C)[nH]c(C2=NNC(=NC3CC3)SC2)c1C	8.9µM*	0	30µM*	18µM*	-1%	7.1µM*	42µM*	/
COc1ccccc1C1=Nn2c(COc3ccccc3)nnc2SC1	/	/	/	3.2µM*	0%	14µM*	11µM*	/
NC(Cc1cc(I)c(Oc2cc(I)c(O)c(I)c2)c(I)c1)C(=O)O (stereo not given)	?	/	/	-38%[2.33 µM]	/	-2%	/	/
COc1ccc(N2CCN(C(=O)CSc3nc(-c4ccccc4)no3)CC2)cc1	4%	/	/	-18%[59 µM]	/	/	/	/
